This is an account of results in PMC7862700, “An all-to-all approach to the identification of sequence-specific readers for epigenetic DNA modifications on cytosine”.

Holding throughout (assay): DAPPL (digital affinity profiling via proximity ligation, sequencing); 10 mM Tris-HCl pH 7.5, 50 mM NaCl, 1 mM DTT, 4% glycerol, room temperature, 30 min; GST-TFs on glutathione beads, 16-mer random dsDNA library, 0.1% formaldehyde crosslink after washing; high values mean tight binding
Common to all, as to details: protein: recombinant; tags: N-terminal GST; dsDNA, one strand shown

One assay concerns the target T1, FLI1 (Homo sapiens, UniProt Q01543 1-452).
T1 sequence: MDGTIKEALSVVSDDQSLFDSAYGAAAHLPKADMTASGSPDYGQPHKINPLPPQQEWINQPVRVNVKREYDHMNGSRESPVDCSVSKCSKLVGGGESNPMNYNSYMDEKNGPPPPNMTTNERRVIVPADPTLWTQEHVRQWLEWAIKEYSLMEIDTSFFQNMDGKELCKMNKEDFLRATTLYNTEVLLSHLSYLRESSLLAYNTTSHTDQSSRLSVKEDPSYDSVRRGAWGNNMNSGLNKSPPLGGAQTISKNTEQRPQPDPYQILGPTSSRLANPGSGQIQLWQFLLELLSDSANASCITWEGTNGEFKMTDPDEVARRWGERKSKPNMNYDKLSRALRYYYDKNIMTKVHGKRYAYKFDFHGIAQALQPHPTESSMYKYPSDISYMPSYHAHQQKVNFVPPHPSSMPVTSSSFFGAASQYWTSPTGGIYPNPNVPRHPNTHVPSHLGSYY
An outline of the steps:
(§1)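 Sequencing on an Illumina NextSeq500 followed washing, crosslinking with 0.1% formaldehyde, proximity ligation (BsaI/T4 ligase, 1 h, 37 °C) and PCR amplification of pools that had been incubated for 30 min at room temperature with 200 nmole of a random double-stranded 16-mer DNA library in Tris/NaCl/DTT/glycerol buffer. Each pool held DNA-barcoded human transcription factors, expressed in yeast as GST fusions and captured on glutathione beads, plus a tag-only sample. Binding signal is a hexamer's read frequency for a factor divided by its frequency in the tag-only sample.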

Another assay deals with T2, ELK1 (Homo sapiens, UniProt P19419 1-428).
T2 sequence: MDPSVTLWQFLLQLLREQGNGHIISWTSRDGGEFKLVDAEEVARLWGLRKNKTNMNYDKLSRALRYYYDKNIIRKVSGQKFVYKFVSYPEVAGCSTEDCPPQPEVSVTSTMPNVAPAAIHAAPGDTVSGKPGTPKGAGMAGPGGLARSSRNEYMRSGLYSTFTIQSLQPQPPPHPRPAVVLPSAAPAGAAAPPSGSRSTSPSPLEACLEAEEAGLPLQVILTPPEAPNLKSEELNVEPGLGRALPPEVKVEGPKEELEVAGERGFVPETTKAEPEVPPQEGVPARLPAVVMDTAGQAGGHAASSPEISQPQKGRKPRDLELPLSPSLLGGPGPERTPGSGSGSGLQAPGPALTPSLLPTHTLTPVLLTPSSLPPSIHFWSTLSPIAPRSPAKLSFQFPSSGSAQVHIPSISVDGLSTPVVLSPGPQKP
An outline of the steps: as §1

In a further assay the target is T3, GABPA (Homo sapiens, UniProt Q06546 1-454).
T3 sequence: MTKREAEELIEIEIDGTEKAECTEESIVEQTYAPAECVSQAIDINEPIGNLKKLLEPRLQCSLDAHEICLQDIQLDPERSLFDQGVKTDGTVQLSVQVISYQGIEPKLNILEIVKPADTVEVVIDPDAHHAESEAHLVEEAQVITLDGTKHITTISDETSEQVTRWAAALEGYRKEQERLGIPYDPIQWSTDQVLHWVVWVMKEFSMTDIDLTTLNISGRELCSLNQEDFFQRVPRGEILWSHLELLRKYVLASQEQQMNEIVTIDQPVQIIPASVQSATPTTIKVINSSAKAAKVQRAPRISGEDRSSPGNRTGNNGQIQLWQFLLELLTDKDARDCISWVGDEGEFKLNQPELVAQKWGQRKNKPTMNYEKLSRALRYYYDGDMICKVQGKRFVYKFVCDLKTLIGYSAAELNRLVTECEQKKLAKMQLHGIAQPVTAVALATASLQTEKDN
In short, it runs like this: as §1

Another assay deals with T4, ERG (Homo sapiens, UniProt P11308 1-479).
T4 sequence: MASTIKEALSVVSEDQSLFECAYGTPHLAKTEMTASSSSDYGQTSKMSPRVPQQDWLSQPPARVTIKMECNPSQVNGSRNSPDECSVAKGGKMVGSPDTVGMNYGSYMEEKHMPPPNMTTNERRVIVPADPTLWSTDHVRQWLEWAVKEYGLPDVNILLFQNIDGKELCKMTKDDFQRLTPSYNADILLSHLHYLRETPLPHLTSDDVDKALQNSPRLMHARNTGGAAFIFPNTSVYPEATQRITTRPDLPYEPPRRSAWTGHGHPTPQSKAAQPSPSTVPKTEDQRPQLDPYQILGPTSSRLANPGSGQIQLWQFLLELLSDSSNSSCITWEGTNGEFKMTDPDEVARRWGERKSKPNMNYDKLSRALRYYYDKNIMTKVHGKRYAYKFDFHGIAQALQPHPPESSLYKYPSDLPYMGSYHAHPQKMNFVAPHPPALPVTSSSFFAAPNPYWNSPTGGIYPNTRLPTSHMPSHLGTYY
An outline of the steps: as §1

For a further assay, the target named is ELF1 (Homo sapiens, UniProt P32519 1-619). An outline of the steps: as §1
In a further assay the target is T5, EHF (Homo sapiens, UniProt Q9NZC4 1-300).
T5 sequence: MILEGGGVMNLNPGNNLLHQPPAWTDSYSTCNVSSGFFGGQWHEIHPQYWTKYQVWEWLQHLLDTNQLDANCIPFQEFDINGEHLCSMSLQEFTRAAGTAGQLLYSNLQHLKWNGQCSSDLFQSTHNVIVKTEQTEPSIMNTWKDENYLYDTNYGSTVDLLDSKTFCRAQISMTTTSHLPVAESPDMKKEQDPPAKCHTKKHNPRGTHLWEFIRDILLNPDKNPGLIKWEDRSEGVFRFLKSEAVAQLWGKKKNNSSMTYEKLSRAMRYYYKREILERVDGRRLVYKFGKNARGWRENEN
In short, it runs like this:
as §1

A further assay deals with SPI1 (Homo sapiens, UniProt P17947 1-270). In short, it runs like this:
as §1

A further assay has as its target SPIB (Homo sapiens, UniProt Q01892 1-262). An outline of the steps:
as §1

The target of another assay is T6, FEV (Homo sapiens, UniProt Q99581 1-238).
T6 sequence: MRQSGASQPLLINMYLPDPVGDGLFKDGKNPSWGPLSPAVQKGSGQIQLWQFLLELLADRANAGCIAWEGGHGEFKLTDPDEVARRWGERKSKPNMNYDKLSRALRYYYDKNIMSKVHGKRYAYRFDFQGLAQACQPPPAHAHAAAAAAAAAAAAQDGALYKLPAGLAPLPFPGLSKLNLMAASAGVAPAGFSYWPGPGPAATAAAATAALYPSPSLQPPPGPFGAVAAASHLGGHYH
An outline of the steps: as §1

For the next assay, the target named is ETV5 (Homo sapiens, UniProt P41161 1-510). An outline of the steps: as §1
The target of a further assay is T7, SPIC (Homo sapiens, UniProt Q8N5J4 1-248).
T7 sequence: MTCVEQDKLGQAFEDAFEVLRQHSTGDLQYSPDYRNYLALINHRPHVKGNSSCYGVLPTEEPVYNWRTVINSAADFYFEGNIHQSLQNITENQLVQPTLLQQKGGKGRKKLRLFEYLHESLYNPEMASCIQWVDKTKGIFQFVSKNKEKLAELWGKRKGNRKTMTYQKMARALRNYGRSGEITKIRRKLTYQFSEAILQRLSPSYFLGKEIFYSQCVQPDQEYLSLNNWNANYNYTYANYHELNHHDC
In short, it runs like this: as §1

Another assay has as its target ELF4 (Homo sapiens, UniProt Q99607 1-663). An outline of the steps: as §1
The target of another assay is ETV1 (Homo sapiens, UniProt P50549 1-477). An outline of the steps:
as §1

The next assay addresses T8, ERF (Homo sapiens, UniProt P50548 1-548).
T8 sequence: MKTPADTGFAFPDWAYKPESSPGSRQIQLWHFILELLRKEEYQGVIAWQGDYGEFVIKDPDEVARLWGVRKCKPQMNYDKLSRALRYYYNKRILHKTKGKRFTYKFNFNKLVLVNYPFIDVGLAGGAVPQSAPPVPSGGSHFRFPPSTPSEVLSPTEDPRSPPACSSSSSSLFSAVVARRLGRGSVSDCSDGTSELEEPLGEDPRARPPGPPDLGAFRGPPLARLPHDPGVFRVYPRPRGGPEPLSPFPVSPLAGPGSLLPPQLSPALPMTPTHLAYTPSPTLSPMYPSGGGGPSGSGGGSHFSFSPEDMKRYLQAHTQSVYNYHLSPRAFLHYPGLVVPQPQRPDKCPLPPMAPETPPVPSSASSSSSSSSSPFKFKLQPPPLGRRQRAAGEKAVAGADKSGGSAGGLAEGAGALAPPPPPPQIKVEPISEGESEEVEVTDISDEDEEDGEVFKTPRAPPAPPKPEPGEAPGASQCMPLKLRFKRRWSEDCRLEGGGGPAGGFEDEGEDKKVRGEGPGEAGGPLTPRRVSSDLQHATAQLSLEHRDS
An outline of the steps:
as §1

For another assay, the target named is T9, ETV3L (Homo sapiens, UniProt Q6ZN32 1-361).
T9 sequence: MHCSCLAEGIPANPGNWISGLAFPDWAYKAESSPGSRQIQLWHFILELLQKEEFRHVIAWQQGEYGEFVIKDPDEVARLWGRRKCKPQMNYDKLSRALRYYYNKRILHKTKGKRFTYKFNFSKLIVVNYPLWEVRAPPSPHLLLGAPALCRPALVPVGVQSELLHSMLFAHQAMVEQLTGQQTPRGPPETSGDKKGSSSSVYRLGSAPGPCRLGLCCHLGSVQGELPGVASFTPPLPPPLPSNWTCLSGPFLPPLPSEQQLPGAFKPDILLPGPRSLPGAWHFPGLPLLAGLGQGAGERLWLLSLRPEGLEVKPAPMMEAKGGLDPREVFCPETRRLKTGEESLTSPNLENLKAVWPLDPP
An outline of the steps:
as §1

Another assay concerns the target T10, ETS2 (Homo sapiens, UniProt P15036 1-469).
T10 sequence: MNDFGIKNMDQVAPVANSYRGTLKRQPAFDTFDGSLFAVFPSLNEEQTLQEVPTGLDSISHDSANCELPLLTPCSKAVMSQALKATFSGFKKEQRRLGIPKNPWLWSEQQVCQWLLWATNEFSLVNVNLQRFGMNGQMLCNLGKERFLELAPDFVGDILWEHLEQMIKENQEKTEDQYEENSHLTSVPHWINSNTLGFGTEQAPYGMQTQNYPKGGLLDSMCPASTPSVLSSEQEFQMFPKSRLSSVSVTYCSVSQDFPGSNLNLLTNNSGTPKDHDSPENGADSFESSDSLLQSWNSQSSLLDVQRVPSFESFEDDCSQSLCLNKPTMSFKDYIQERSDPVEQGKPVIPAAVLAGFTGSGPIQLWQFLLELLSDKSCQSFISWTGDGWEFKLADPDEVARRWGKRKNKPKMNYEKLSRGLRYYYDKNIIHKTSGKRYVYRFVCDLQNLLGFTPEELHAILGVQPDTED
In short, it runs like this:
as §1

In the next assay the target is T11, ETV3 (Homo sapiens, UniProt P41162-2 1-143).
T11 sequence: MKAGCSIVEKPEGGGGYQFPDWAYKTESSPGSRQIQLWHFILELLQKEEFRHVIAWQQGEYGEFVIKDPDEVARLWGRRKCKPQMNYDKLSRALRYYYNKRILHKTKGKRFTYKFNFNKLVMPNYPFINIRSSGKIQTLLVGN
In short, it runs like this:
as §1

In a further assay the target is ETV6 (Homo sapiens, UniProt P41212 1-452). An outline of the steps:
as §1

ELF4, sequence (Q99607 whole entry): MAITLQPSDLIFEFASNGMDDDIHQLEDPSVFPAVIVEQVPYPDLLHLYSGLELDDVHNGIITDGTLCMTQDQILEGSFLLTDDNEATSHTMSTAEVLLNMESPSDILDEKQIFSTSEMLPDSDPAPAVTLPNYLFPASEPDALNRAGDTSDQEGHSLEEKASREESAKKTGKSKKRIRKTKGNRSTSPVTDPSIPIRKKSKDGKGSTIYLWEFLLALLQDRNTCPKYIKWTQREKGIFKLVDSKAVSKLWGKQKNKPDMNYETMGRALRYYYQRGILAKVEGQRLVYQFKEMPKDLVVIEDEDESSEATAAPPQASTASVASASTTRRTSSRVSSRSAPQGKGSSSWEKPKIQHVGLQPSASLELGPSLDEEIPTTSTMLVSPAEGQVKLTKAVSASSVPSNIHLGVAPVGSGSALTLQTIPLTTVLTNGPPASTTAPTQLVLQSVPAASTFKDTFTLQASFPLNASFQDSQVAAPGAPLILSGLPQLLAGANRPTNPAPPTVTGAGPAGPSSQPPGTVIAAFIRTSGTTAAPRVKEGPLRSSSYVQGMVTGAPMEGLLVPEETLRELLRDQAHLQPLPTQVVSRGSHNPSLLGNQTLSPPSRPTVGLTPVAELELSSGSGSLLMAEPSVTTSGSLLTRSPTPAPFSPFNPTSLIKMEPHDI
ETV6, sequence (P41212 whole entry): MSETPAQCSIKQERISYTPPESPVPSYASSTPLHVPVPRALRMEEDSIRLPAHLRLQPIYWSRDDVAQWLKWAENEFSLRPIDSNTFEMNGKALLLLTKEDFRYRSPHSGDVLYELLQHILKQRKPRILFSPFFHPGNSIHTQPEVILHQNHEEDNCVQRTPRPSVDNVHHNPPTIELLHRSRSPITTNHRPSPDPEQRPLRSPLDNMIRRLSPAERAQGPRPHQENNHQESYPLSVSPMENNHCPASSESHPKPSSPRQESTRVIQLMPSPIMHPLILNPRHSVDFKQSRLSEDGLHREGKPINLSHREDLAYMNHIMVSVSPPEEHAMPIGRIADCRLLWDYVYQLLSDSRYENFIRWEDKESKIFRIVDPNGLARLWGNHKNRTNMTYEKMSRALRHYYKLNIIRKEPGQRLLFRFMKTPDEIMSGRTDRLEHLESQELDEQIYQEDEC
ETV1, sequence (P50549 whole entry): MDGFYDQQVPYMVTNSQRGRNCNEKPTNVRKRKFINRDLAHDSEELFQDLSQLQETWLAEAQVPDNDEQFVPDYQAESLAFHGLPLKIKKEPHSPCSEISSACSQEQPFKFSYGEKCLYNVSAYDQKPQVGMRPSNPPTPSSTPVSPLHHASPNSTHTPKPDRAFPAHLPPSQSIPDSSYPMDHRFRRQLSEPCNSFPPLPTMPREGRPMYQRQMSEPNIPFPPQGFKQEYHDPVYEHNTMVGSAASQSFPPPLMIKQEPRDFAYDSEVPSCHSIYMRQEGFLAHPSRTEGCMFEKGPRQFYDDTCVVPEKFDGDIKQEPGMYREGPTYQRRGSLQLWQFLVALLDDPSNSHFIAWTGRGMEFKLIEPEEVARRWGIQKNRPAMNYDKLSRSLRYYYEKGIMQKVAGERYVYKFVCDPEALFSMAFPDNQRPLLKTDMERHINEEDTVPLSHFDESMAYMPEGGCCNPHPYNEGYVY
ETV5, sequence (P41161 whole entry): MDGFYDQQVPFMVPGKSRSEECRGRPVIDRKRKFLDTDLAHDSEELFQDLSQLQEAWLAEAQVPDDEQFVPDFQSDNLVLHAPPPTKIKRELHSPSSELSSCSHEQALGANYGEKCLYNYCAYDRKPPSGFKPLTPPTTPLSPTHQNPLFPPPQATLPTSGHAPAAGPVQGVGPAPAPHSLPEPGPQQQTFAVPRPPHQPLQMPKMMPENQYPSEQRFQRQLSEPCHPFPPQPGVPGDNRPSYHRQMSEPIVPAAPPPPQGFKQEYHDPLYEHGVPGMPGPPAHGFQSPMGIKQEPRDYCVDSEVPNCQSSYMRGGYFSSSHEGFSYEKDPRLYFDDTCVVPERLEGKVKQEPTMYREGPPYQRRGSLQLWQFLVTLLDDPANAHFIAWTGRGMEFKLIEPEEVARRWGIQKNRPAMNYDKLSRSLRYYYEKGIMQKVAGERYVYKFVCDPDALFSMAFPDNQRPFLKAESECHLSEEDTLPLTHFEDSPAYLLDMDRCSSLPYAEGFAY
ELF1, sequence (P32519 whole entry): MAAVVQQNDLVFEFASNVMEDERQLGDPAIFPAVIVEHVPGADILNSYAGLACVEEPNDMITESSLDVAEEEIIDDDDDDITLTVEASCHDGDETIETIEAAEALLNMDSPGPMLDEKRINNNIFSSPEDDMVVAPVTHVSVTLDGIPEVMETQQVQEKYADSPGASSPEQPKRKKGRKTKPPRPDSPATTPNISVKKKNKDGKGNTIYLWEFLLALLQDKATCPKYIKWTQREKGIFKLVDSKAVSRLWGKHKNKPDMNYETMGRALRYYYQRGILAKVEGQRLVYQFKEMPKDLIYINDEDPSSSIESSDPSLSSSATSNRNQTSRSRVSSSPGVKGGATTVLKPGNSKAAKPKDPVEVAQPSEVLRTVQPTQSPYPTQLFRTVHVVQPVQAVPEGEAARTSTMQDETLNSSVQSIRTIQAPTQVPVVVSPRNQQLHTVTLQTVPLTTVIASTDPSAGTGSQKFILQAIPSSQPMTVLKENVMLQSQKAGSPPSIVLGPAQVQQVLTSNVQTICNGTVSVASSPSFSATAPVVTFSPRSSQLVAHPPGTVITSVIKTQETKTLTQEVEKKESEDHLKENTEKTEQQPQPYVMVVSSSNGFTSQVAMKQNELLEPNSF
SPIB, sequence (Q01892 whole entry): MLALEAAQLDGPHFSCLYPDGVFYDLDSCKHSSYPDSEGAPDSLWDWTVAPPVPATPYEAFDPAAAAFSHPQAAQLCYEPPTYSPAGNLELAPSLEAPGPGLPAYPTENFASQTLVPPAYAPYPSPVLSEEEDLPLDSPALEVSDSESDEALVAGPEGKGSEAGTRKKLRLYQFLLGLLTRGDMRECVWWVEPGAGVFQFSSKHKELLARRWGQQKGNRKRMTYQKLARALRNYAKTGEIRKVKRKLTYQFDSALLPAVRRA

Regarding TGGACC, the binding signal with FLI1 is 1.11 fold enrichment (6-mer frequency, TF over GST control); in the assay with ELK1 it was 1.03 fold enrichment (6-mer frequency, TF over GST control); with GABPA, 1.09 fold enrichment (6-mer frequency, TF over GST control); in the assay with ERG, 1.04 fold enrichment (6-mer frequency, TF over GST control); in the assay with ELF1, 1.06 fold enrichment (6-mer frequency, TF over GST control); with EHF, 1.1 fold enrichment (6-mer frequency, TF over GST control). Besides, the binding signal in the assay with SPI1 is 1.1 fold enrichment (6-mer frequency, TF over GST control); with SPIB, 1.02 fold enrichment (6-mer frequency, TF over GST control); with FEV, 1.17 fold enrichment (6-mer frequency, TF over GST control); in the assay with ETV5 it was 1.05 fold enrichment (6-mer frequency, TF over GST control); with SPIC, 1.16 fold enrichment (6-mer frequency, TF over GST control); with ELF4, 1.06 fold enrichment (6-mer frequency, TF over GST control). Also, the binding signal with ETV1 is 1.08 fold enrichment (6-mer frequency, TF over GST control); with ERF it was 1.11 fold enrichment (6-mer frequency, TF over GST control); in the assay with ETV3L, 1.13 fold enrichment (6-mer frequency, TF over GST control); with ETS2, 1.04 fold enrichment (6-mer frequency, TF over GST control); in the assay with ETV3 it was 1.04 fold enrichment (6-mer frequency, TF over GST control); with ETV6, 1.08 fold enrichment (6-mer frequency, TF over GST control).
